High-throughput results: PubChem, National Center for Advancing Translational Sciences (NCATS)
Compounds with a hit are over-represented: about 7.2% of the library has one in this group of screens.
NPR1 antag = antagonists of human natriuretic peptide receptor Npr1; P16066; HEK293 hNpr1 GloSensor cGMP, ANP-stimulated luminescence; Potency, µM (titrated, usually from 46.3 µM), actives largely listed as inhibitors; 76,000 compounds, 1.6% hits; AID 1347048; calls by dose curve; further: nearly all actives have a fitted effect of over 60% in size
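Compound pre-incubated 30 min at room temperature on GloSensor-loaded HEK293 cells stably carrying hNpr1 and the pGS-40F cGMP biosensor. Stimulation uses hNppA at 0.1 nM final; luminescence is taken at baseline and 20 min post-agonist.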
SNCA expr inh = reduces expression of the alpha-synuclein gene. HEK-293 SNCA-luciferase knock-in, luminescence, 24 h. Potency, µM (doses to about 57.2 µM), actives largely listed as inhibitors. 140,000 compounds, 0.17% hits; further: nearly all actives have a fitted effect of over 45% in size
FLuc inh = inhibitors of firefly (Photinus pyralis) luciferase | P08659 | purified P. pyralis luciferase, luminescence, biochemical | Potency, µM (doses to about 115 µM), most hits filed as inhibitors | 76,000 compounds, 2.5% hits | AID 1347043; further: nearly all actives have a fitted effect of over 65% in size
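Inhibitors were tested against purified firefly luciferase in a biochemical, low-substrate format (both substrates at 10uM) and luminescence measured with a CCD imager.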
NIH3T3 tox = cytotoxic compounds in NIH 3T3 cells; Potency, µM (top dose mostly 96.7 µM), most hits filed as inhibitors; NIH 3T3 viability, CellTiter-Glo ATP luminescence, 48-72 h; 94,000 compounds, 4.3% hits; AID 1345082; further: nearly all actives have a fitted effect of over 55% in size
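Luminescent ATP readout (CellTiter-Glo, 10 min RT) after 48 or 72 hr compound exposure of NIH 3T3 cells seeded at 400 cells/well in 1536-well format; quantitative HTS.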
HEK cytotox = HEK 293 cell cytotoxicity; 94,000 compounds, 6.6% hits; HEK 293 viability, ATP luminescence (CellTiter-Glo), 48-72 h; Potency, µM (top dose mostly 115 µM), usual class: inhibitors; AID 1345083; further: nearly all actives have a fitted effect of over 60% in size
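250 HEK 293 cells/well; compound by pintool; incubated 48 or 72 hr at 37 degree Celsius; CellTiter-Glo added, 10 min RT, luminescence imaged.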
SNCA viab count = cell viability loss counter-screen | Potency, µM (titrated, usually from 57.1 µM), most hits filed as cytotoxic | HEK-293-SNCA-luc viability, GF-AFC fluorescence, 24 h | AID 1671193 | 150,000 compounds, 0.12% hits; further: nearly all actives have a fitted effect of over 30% in size
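Cytotoxicity counterscreen: after 24 h compound treatment of genome-edited SNCA-luciferase HEK-293 cells, live-cell protease substrate GF-AFC read by fluorescence after 30 min; activity scaled between DMSO (0%) and medium-only (-100%), curves Hill-fitted.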
Npr1 antag conf = hNpr1 antagonism, confirmation assay; Potency, µM (top dose mostly 57.6 µM), usual class: inhibitors; AID 1347044; shares compounds with NPR1 antag; HEK293 hNpr1 cGMP GloSensor luminescence, ANP-stimulated; 1,400 compounds, 76% hits; calls by dose curve; further: nearly all actives have a fitted effect of over 70% in size
NPR2 antag = hNpr2 antagonism, selectivity versus Npr1; 1,400 compounds, 67% hits; AID 1347046; HEK293 hNpr2 GloSensor cGMP luminescence, CNP-stimulated; shares compounds with NPR1 antag; Potency, µM (top dose mostly 57.6 µM), actives largely listed as inhibitors; calls by dose curve; further: nearly all actives have a fitted effect of over 70% in size
FLuc counter = counter-screen for Npr1 antagonists: firefly luciferase inhibitors; shares compounds with NPR1 antag; Potency, µM (top dose mostly 57.6 µM), actives largely listed as inhibitors; 1,400 compounds, 0.7% hits; AID 1347047; purified FLuc enzyme, luminescence, Km substrate
GloSensor cGMP = counter-screen for Npr1 antagonists: GloSensor control cell line; Potency, µM (doses to about 57.6 µM), most hits filed as inhibitors; 1,400 compounds, 69% hits; HEK293 GloSensor cGMP, SNP-stimulated, luminescence; shares compounds with NPR1 antag; calls by dose curve; further: nearly all actives have a fitted effect of over 70% in size
A number is an active result. Unless noted, the call rests on the fitted dose curve; in most records, active means well fitted curve in the direction sought with a large enough effect; inconclusive means small, poorly fitted or top-dose-only effect, or another doubt; inactive means no such curve, though single readings can be large; an effect the other way counts as inactive or inconclusive.

For COCC(=O)N(C1CCOCC1)C1CCN(C(=O)Cc2ccc(OC)cc2)CC1 the results were NPR1 antag inactive, SNCA expr inh inactive, FLuc inh inactive, NIH3T3 tox inactive, HEK cytotox inactive and SNCA viab count inactive.
For O=C(NC1CCCC1)N1CCN(c2nc3ncccc3o2)CC1 the results were NPR1 antag inactive, SNCA expr inh inactive, FLuc inh inactive, NIH3T3 tox inactive, HEK cytotox inactive and SNCA viab count inactive.
Screening O=C1COc2ccc(OCc3cncs3)nc2CN1CCOc1ccccc1 returned NPR1 antag 32µM, SNCA expr inh inactive, FLuc inh inactive, NIH3T3 tox inconclusive, HEK cytotox inconclusive, SNCA viab count inactive, Npr1 antag conf 40µM, NPR2 antag 31µM, FLuc counter inactive and GloSensor cGMP inconclusive.
Cc1nc2c(c(-c3ccc(Cl)cc3)n1)CCN(C(=O)Cc1ccc(F)cc1)CC2 was read as NPR1 antag inactive, SNCA expr inh inactive, FLuc inh inactive, NIH3T3 tox inconclusive, HEK cytotox inactive and SNCA viab count inactive.
CNC(=O)C1CCCN(Cc2cccc(-c3ccccc3OC)c2)C1 (configuration not stated) was read as SNCA expr inh inactive, NIH3T3 tox inactive, HEK cytotox inconclusive and SNCA viab count inactive.
`O=C(NCc1ccccc1)c1nc2c(o1)CCN(Cc1ccc(F)cc1)CC2` gave NPR1 antag inconclusive, SNCA expr inh inactive, FLuc inh inactive, NIH3T3 tox inconclusive, HEK cytotox inconclusive, SNCA viab count inactive, Npr1 antag conf 35.3µM, NPR2 antag 35.3µM, FLuc counter inactive and GloSensor cGMP 35.3µM.
Screening COc1ccc(C2CC(C(=O)NCc3ccccc3)CN(C(=O)C3CC3)C2)cc1OC (configuration not stated) returned NPR1 antag inactive, SNCA expr inh inactive, FLuc inh inactive, NIH3T3 tox inconclusive, HEK cytotox inconclusive and SNCA viab count inactive.
Cc1nc(CN2C(=O)OC3(CCN(Cc4c[nH]c5ccccc45)CC3)C2(C)c2ccccc2)cs1 (configuration not stated) was read as NPR1 antag inactive, SNCA expr inh inactive, FLuc inh inactive, NIH3T3 tox 20µM, HEK cytotox inconclusive, SNCA viab count inactive, Npr1 antag conf inconclusive, NPR2 antag inconclusive, FLuc counter inactive and GloSensor cGMP inactive.
Cn1nccc1OCc1cn2c(=O)n(C)cc(-c3ccccc3F)c2n1 was read as NPR1 antag inactive, SNCA expr inh inactive, FLuc inh inactive, NIH3T3 tox inactive, HEK cytotox inconclusive and SNCA viab count inactive.
For Cc1nc2cccnc2n1CC1CCCN(S(=O)(=O)c2ccccc2F)C1 (configuration not stated) the results were NPR1 antag inactive, SNCA expr inh inactive, FLuc inh inactive, NIH3T3 tox inconclusive, HEK cytotox inconclusive and SNCA viab count inactive.
